Screens (PubChem)
SW480 rerep: inducers of DNA re-replication in SW480 colon cancer cells | actives 1.8% (n = 340,000) | SW480 DNA re-replication, Hoechst DNA content imaging, 48 h | Potency, µM (doses to about 46.1 µM), hits mostly activators; note: nearly all actives have a fitted effect of over 55% in size
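Hoechst fluorescence of nuclei (405 nm excitation, 500-530 nm emission) measured by plate-scanning imager after 48 hr compound exposure at 37 C; re-replication scored as increased number of nuclei with elevated intensity.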
ELG1 genotoxic: induces genotoxicity in HEK293T cells with luciferase-tagged ELG1; HEK293T ELG1-luciferase reporter, luminescence, 16 h; Potency, µM (series often up to 46 µM), usual class: activators; actives 1.3% (n = 330,000); note: nearly all actives have a fitted effect of over 60% in size
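Quantitative HTS format in 1536-well plates. HEK293T ELG1-luciferase reporter cells receive test compound and are incubated 16 hr at 37 °C, 5% CO2; ONE-Glo added, 30 min room temperature, then luminescence read.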
AT treatment: candidate therapy for ataxia-telangiectasia; Potency, µM (top dose mostly 57.5 µM), hits mostly activators; F2112 A-T fibroblasts, KAP-1 phosphorylation AlphaLISA; neocarzinostatin DNA damage 30 min before lysis; actives 0.19% (n = 320,000); note: nearly all actives have a fitted effect of over 45% in size
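hTERT-immortalized A-T patient fibroblasts (F2112), 500 cells/well in OPTI-MEM, 1% FBS, got compounds for 60 min, then NCS for 30 min at 37C. Lysates were then assayed for phospho-KAP-1 by AlphaLISA (anti-pKAP1 donor, anti-KAP1 acceptor beads), 6 hr at 25C.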
MCF10A rerep: DNA re-replication induction in MCF 10a cells; MCF 10A DNA re-replication, Hoechst nuclear intensity, 48 h; Potency, µM (titrated, usually from 46.1 µM), usual class: activators; actives 2.9% (n = 350,000); note: nearly all actives have a fitted effect of over 50% in size
ELG1 DNA repair: inhibitors of ELG1-dependent DNA repair in HEK293T cells | HEK293T ELG1-luciferase reporter, luminescence, 16 h; DNA damage induced by 5-fluorouridine | Potency, µM (doses to about 46.1 µM), actives largely listed as inhibitors | actives 2.3% (n = 330,000) | AID 504467; note: nearly all actives have a fitted effect of over 55% in size
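HEK293T cells expressing luciferase-tagged ELG1 (2,000/well) received 5-Fluorouridine plus compound or DMSO for 16 hr at 37 °C. Luciferase was read by ONE-Glo luminescence after 30 min at room temperature.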
p53 reactivator: mutant p53 re-activation in reporter cells | Potency, µM (series often up to 92.2 µM), hits mostly activators | AID 504706 | actives 0.063% (n = 320,000) | H1299 p53-A138V BP100-luciferase reporter, luminescence, 24 h; note: nearly all actives have a fitted effect of over 45% in size
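p53-null H1299 cells stably carrying temperature-sensitive p53-A138V and a BP100-luciferase reporter were pinned with compounds (4-point, 1:5 series) and held 24 hrs at 37 deg C. Luminescence was read 10 min after detection reagent.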
Numbers stand for hits; 0 = inactive; ? = inconclusive; - = no result given; [ ] = remark or other dose. Only some compounds are listed: those with a hit (about 7.1% of all), similar ones and a draw of the others. Calls come from the whole dose curve; as a rule, active = well fitted curve in the direction sought with a large enough effect; inconclusive = small, poorly fitted or top-dose-only effect, or another doubt; inactive = no such curve, though single readings can be large; an effect the other way counts as inactive or inconclusive.

SMILES	SW480 rerep	ELG1 genotoxic	AT treatment	MCF10A rerep	ELG1 DNA repair	p53 reactivator
O=C1c2ccc(-c3ccc(Cl)c(C(F)(F)F)c3)cc2S(=O)(=O)c2cccc(C(=O)N3CCN(c4ccc(Cl)cn4)CC3)c21	0	0	0	0	?	0
CN(C)S(=O)(=O)N1CCC(c2ccc(F)cc2)C(COc2ccc3c(c2)OCO3)C1 (configuration not stated)	0	0	0	0	16µM	0
COC(C(=O)N1CCC(n2nccc2NC(=O)C2CC2)CC1)c1ccccc1 (configuration not stated)	?	0	0	0	?	?
CCCNC(=O)CSc1n[nH]c(=O)n1CCc1ccccc1	0	0	0	0	0	0
Cc1nn(Cc2cccc(C(=O)NC34CC5CC(CC(C5)C3)C4)c2)c(C)c1Br	0	0	0	9.2µM	23.1µM	0
N#CCCC(CCC#N)(CCC#N)c1cc[n+](CCc2ccccn2)cc1	0	0	0	0	0	0
S=c1[nH]nc(-c2ccc(Cl)cc2Cl)n1-c1ccc2c(c1)OCCO2	0	0	0	0	0	0
CCCCCCn1c(O)c(/C=C2\C=NN=C2c2ccccc2)sc1=S	?	0	-	?	0	0
CCc1nc(SCC(=O)c2cccc([N+](=O)[O-])c2)n[nH]1	0	0	0	0	0	0
Cc1nnc(SCC(=O)N2CCN(S(=O)(=O)c3ccccc3)CC2)s1	0	0	0	0	0	0
CCCC(=O)Nc1nnc(S(=O)(=O)N(CC(C)C)c2ccccc2)s1	0	0	0	0	0	0
O=C(/C=C/Nc1ccc(Br)cc1F)c1ccco1	0	0.33µM	0	0[9.22 µM]	?	0
CCOC(=O)C1=C(CC)OC(N)=C(C#N)C1c1ccsc1 (configuration not stated)	0.26µM	0	0	0	0	0
COCCn1c(C)cc(/C=C(\C#N)C(=O)OC(C)C(=O)Nc2ccc(NC(C)=O)cc2)c1C (configuration not stated)	18µM	0	0	?	0	0
Cc1ccc2oc(C(=O)N3CCN(Cc4nccn4C)CC3)c(C)c2c1	0	0	0	?	0	0
Oc1c(C(c2ccccn2)N2CCCCC2)cc(Cl)c2cccnc12 (configuration not stated)	?	0	0	21µM	?	0
CC12C=CC(=O)C=C1CCC1C2C(O)CC2(C)C1CCC2(O)C(=O)CO (configuration not stated)	0	-	-	0	-	-
Cc1ccc(-c2noc(CN3C(C)CCCC3C)n2)cc1 (configuration not stated)	0	21µM	0	0	0	0
O=C(NC1CCCCC1)C(=O)c1c[nH]c2ccccc12	0	15µM	0	?	?	?
CC(C)(C)OC(=O)NCCCCCNC(=O)c1nc[nH]c1C(=O)N1CCc2ccccc2C1	0	0	0	0	16µM	0
O=C(c1ccc(-c2cccc(C(F)(F)F)c2)o1)N1CCOCC1	0	16.4µM	0	0	?	?
CCN(C(=O)c1cn(C)c(=O)c2ccccc12)c1ccccc1F	0	0	0	?	0	0
C/C(=N\NC(=O)c1ccc(F)cc1)c1ccc(N2CCOCC2)cc1	0	0	0	0	?	0
Clc1ccc2nc(N3CCCCC3)[nH]c2c1	0	2.06µM	0	0	?	?
O=C(Nc1ccc(-c2nc3ncccc3o2)cc1)c1ccc([N+](=O)[O-])o1	2.3µM	0	0	2.9µM	0	0
SMILES	SW480 rerep	ELG1 genotoxic	AT treatment	MCF10A rerep	ELG1 DNA repair	p53 reactivator
CC(C)(C)OC(=O)C[C@H]1C/C=C\C[C@H](CC(=O)N(CCO)Cc2ccccc2)C(=O)N[C@@H](c2ccccc2)COC1=O	0	0	0	0	8.2µM	0
COc1ccc(CC(=O)N/N=C/c2c(C)n(C)c3ccccc23)cc1OC	15µM	0	0	7.3µM	?	0
CCOCCCn1c(=NC(=O)c2cccs2)c(C#N)cc2c(=O)n3ccccc3nc21	12µM	0	0	?	0	0
CCn1c(SCc2c(Cl)cccc2Cl)nc2nc3c(cc2c1=O)CCCC3	?	-	-	23µM	-	-
O=C(NN1C(=O)c2cc(Br)ccc2NC1c1ccccc1Cl)c1ccncc1 (configuration not stated)	21µM	0	0	0	0	0
Cc1c(/C(O)=C2\C(=O)C(=O)N(CCN(C)C)C2c2ccco2)cnn1-c1ccccc1 (configuration not stated)	0	9.2µM	0	0	?	0
COc1cccc(-c2nn(-c3ccccc3)cc2/C=C(/NC(=O)c2ccccc2)C(=O)O)c1	0	0	0	0	?	0
CCCn1c(N)c(C(=O)CSc2nc(C3CC3)n(-c3ccccc3)n2)c(=O)[nH]c1=O	0	?	0	0	0	0
Cc1ccc(S(=O)(=O)Nc2nc3ccccc3s2)cc1	0	0	-	0	0	0
O=C(NCC(c1cccs1)N1CCOCC1)c1ccc(Cl)nc1 (configuration not stated)	?	0	0	18.4µM	0	0
Cc1cc(-c2csc(Nc3ccccn3)n2)ccc1F	0[9.22 µM]	?	0	?	?	-
COc1cc(C2C(C#N)=C(N)N(Nc3ccccc3)C3=C2C(=O)CC(C)(C)C3)ccc1OCc1cccc(F)c1 (configuration not stated)	?	0	0	?	?	0
O=C1N[C@@H](Cc2ccccc2)COC(=O)[C@@H](Cc2ccc(F)cc2)CC/C=C/C[C@@H]1CC(=O)N(CCO)Cc1ccccc1	0	0	0	0	?	0
COc1ccc(CC(=O)Nc2cccc(-c3nnc(-c4ccco4)o3)c2)cc1	0	0	0	0	?	0
Cc1noc(NS(=O)(=O)c2ccc(NC(=O)c3ccccc3NS(=O)(=O)c3ccc(F)c(F)c3)cc2)c1C	0	-	-	0	-	-
NS(=O)(=O)c1cccc(NC(=O)CSc2nnc(-c3ccncc3)n2C2CC2)c1	0	0	0	0	0	0
CN(C)CCCn1c2c3ccccc3ccc2c2oc(=O)c3ccccc3c21	18.4µM	-	-	3.66µM	-	-
Cc1ccc(C2CC(C(F)(F)F)n3nc(C(=O)NCc4c(C)nn(C)c4C)c(Cl)c3N2)cc1 (configuration not stated)	0	0	0	0	11.6µM	0
Cc1cc(N)n2ncc(-c3ccc(F)cc3)c2n1	0	16.4µM	0	0	?	0
COc1ccccc1NC(=O)C1CCN(c2ncnc3c2nc2n3CCCCC2)CC1	0	0[9.26 µM]	0	0	9.2µM	0
CN(C)CCCNc1oc(-c2ccccc2)nc1C#N	0	0	0	0	0	0
Cc1nc2cc(NC(=O)N3c4ccccc4CC3C)ccc2o1 (configuration not stated)	0	3.3µM	0	0	?	?
